Data from PubChem BioAssay.
Activity calls are given as the source filed them. How the calls were made is not given here.

Test: inhibition of Brca1/Bard1 split-luciferase complementation, confirmation, counter-screen for Mdm2/MdmX interaction inhibitor project, luminescence, single concentration (AID 504668)
Settings: Brca1/Bard1 bimolecular luciferase complementation counterscreen, at 8 µM, hits give high values
For O=C(CCCN1C(=O)/C(=C/c2ccccc2)SC1=S)Nc1ccccc1O, the inhibition was 29.9% (active).
With COC(=O)c1ccc2nc(NC(=O)CCS(=O)(=O)c3ccccc3)sc2c1 the inhibition was 27.4% (active).
For CCCCCCCCCC(=O)N[C@@H]1c2cc(OC)c(OC)cc2C[C@H]1OCc1ccccc1, the inhibition was 35.8% (active).
With CC[C@@H](C(=O)[C@@H](C)[C@@H](O)[C@H](C)CCc1ccc(C)c(O)c1C(=O)O)[C@H]1O[C@](CC)([C@H]2CC[C@](O)(CC)[C@H](C)O2)C[C@@H]1C the inhibition was 35.2% (active).
With CC(=O)Oc1c(C)cc(Cl)cc1C(=O)Nc1ccc([N+](=O)[O-])cc1Cl the inhibition was 27.7% (active).
With Cc1cc(C)n(-c2ccc3cccc(NS(C)(=O)=O)c3n2)n1 the inhibition was 32.1% (active).
In the case of C/C(=N/NC(=O)CN(c1ccccc1)S(=O)(=O)c1ccccc1)c1ccccc1O, the inhibition is reported as 26.8% (active).
With CCC(=O)NC(c1ccccc1OC)c1ccc2cccnc2c1O (stereo not given) the inhibition was 32.5% (active).
For O=C(CCl)N1CCN2C(=O)c3ccccc3C12c1ccc(Cl)cc1 (stereo not given), the inhibition was 28.5% (active).
In the case of O=C(Oc1c(Cl)cc(Cl)c2cccnc12)c1cccs1, the inhibition is reported as 32.1% (active).
With COc1ccc(-c2cc(C(=O)NNC3=NCCC3)c3c(C)nn(-c4ccccc4)c3n2)cc1 the inhibition was 34.3% (active).
For O=C(CCl)Nc1cn(-c2ccccc2)nc1-c1ccccc1, the inhibition was 33.7% (active).
With C/C(=N\NC(=O)c1cc2ccccc2cc1O)c1ccccn1 the inhibition was 24.3% (active).
With COc1cccc(-c2nnc(NC(=O)c3ccc(S(=O)(=O)N(CC(C)C)CC(C)C)cc3)o2)c1 the inhibition was 24.3% (active).
For CC[C@@]1(C(=O)OC)N[C@H](CN(C)C(=O)Nc2ccc(C(F)(F)F)cc2)[C@@H]2C(=O)N(Cc3ccccc3)C(=O)[C@@H]21, the inhibition was 32.2% (active).
With COc1ccc(N=Nc2ccc(O)c3ncccc23)cc1 the inhibition was 31.7% (active).
With Oc1ccc(CN2CCc3ccccc3C2)c2cccnc12 the inhibition was 24.4% (active).
In the case of COc1ccc(C(=O)Nc2nc3c(s2)CCCC3)cc1S(=O)(=O)N1CCCc2ccccc21, the inhibition is reported as 23.4% (active).
With COc1ccccc1-c1cc(C(F)(F)F)nc(S(=O)(=O)CCCC(=O)Nc2cc(C)on2)n1 the inhibition was 32.8% (active).
In the case of COc1ccc(NS(=O)(=O)c2cc(NC(=O)c3ccc(Cl)cc3)ccc2N2CCOCC2)cc1, the inhibition is reported as 26.8% (active).
In the case of Cc1nc(SCC(=O)Nc2ccc(S(=O)(=O)N3CCOCC3)cc2)c2c(C)c(C)sc2n1, the inhibition is reported as 28.6% (active).
For CC(C)(C)c1cc(Cl)c(O)c(NC(=S)NC(=O)c2cccnc2)c1, the inhibition was 35.2% (active).
For O=C(CN1CCCc2ccccc21)N/N=C/c1c(O)ccc2ccccc12, the inhibition was 30.3% (active).
In the case of O=C(c1ccc(S(=O)(=O)c2ccc(F)cc2)c([N+](=O)[O-])c1)N1CCCCCC1, the inhibition is reported as 30.1% (active).
With COc1ccc(C(=O)C/C(=C\C(=O)c2ccc(C)cc2)c2ccccc2)cc1 the inhibition was 24.3% (active).
